This is a sample that favours compounds with a hit; in the whole collection about 1.4% have one here.
HNF4A DNA FP: change in binding of human HNF4 alpha to DNA. P41235. HNF4a-FITC DNA binding, fluorescence polarization, 1 h. activity change, % at 10 µM. 0.3% of 360,000 active. AID 1224865; in the data active = activity change above about 30%, passing the limit was not always enough
IDE inh: cellular human IDE inhibition; inhibition, % at 5.59 µM; HEK cells, FAbetaB cleavage, fluorescence polarization; P14735; 0.41% of 320,000 active; AID 434962;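 active = percent inhibition above the average of all tested compounds plus 3 SD, set per screening campaign, cut at about 16% in these data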;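 note: IDE supplied by intact live HEK cells; FP after avidin binding of uncleaved biotin substrate so inhibition keeps polarization high; 0% = DMSO wells and 100% = 60 µM reference IDE inhibitor Ii1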
Target sequence (P14735 whole entry, looked up): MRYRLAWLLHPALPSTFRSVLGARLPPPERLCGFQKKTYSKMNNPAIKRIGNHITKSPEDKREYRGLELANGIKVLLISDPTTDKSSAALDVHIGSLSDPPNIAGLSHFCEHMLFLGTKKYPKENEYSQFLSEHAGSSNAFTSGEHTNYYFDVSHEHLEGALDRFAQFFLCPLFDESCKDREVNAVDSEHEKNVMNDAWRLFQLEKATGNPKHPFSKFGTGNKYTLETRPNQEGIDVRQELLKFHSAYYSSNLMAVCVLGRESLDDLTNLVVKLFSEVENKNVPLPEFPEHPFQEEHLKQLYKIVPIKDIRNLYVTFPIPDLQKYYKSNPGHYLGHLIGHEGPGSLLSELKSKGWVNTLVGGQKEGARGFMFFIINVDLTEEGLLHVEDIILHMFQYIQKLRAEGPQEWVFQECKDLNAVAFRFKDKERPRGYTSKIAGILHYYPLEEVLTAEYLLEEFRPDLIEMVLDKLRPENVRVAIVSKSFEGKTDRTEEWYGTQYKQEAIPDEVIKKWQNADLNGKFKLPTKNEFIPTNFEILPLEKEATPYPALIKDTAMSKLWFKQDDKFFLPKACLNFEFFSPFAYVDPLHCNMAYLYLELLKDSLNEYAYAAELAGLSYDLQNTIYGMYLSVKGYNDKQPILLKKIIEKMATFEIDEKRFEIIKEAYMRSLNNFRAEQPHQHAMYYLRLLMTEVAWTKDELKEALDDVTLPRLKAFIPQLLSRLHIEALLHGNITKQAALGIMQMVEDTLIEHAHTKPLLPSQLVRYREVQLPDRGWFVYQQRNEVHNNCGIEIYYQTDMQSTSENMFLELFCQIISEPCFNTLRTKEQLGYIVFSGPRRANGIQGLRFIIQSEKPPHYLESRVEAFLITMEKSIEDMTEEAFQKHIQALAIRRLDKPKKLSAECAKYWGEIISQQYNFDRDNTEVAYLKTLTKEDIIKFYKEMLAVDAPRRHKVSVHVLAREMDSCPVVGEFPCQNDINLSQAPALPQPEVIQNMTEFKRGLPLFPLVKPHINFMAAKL
TPT1 inhibitor: inhibitors of Candida albicans tRNA 2'-phosphotransferase TPT1. recombinant caTPT1, FP RNA substrate dephosphorylation. inhibition, % at 5 µM. 0.81% of 300,000 active;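 active = inhibition above the mean of all tested compounds plus 3 SD, set per screening campaign, cut at about 24% in these data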;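 note: plate controls were DMSO alone for no effect and ferristatin control at 100 nM for full effect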
IDE cell activ: activators of human insulin-degrading enzyme in cells. AID 493087. P14735. activation, % at 5.96 µM. HEK cells, FAbeta-B cleavage, fluorescence polarization; 0% vehicle, 100% cell-free pure enzyme wells. 0.073% of 340,000 active;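 active = activation above the mean of all tested compounds plus 3 SD, set per screening campaign, cut at about 17% in these data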
CRFBP-R2 agonist: CRF-BP/CRF-R2 complex agonism; activation, % at 13.2 µM; HEK293 CRF-R2/CRF-BP, calcium dye fluorescence (FLIPR); percent of saturating CRF peptide response; AID 588473; 0.46% of 350,000 active;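 active = activation of at least 50%, plus an integration ratio under a set limit after plate pattern correction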;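 note: plate controls were neutral control wells without compound for no effect and CRF at EC100 for full effect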
* = called active by the depositor; . = no result given; ! = not confirmed by another sample.

SMILES	HNF4A DNA FP	IDE inh	TPT1 inhibitor	IDE cell activ	CRFBP-R2 agonist
O=C(NCc1ccccc1Br)c1cccc2c1C(=O)c1ccc(N3CCC(Cc4ccccc4)CC3)cc1S2(=O)=O	41	6	.	4	61*
COc1ccccc1NC(=O)c1sc2nc(Cc3ccccc3)cc(C(F)(F)F)c2c1N	-13	0	5	3	58*
CCN(CC)CCn1c2c(c(SCC(=O)Nc3cc(C)on3)nc1=O)CCCC2	-2	-1	-2	-2	-1
CNC[C@H](Cc1ccccc1)NC[C@@H](Cc1cccc2ccccc12)NCCc1ccc(C)cc1	6	-3	0	18*	13
Cc1ccc(C)c(NC(=O)CN(C)C(=O)CN2C(=O)C3CCCCC3C2=O)c1 (configuration not stated)	-1	-5	2	0	0
O=[N+]([O-])c1ccc(N2CCN(Cc3ccccc3)CC2)nc1	2	5	-5	-4	0
C=CCOc1ccc(C2C(C(=O)c3cccs3)=C(O)C(=O)N2c2nnc(C)s2)cc1 (configuration not stated)	-75	3	-36	2	27
Cc1ccc2nc(NC(=O)c3ccc(-c4nc5ccccc5s4)s3)sc2c1	69*	0	-4	5	1
CCc1ccc(-c2nc(CS(=O)CC(=O)O)c(C)o2)cc1 (configuration not stated)	1	-4	-1	18*	-1
CC(C)[C@H](NC(=O)c1ccc(Cl)cc1)C(=O)Nc1cccc(S(=O)(=O)N2CCOCC2)c1	3	.	.	.	0
Cc1ccc2c(c1)c1c(n2CC(O)Cn2ccnc2C)C(=O)CCC1 (configuration not stated)	3	2	-5	2	-1
COc1cc(C2C3=C(COC3=O)Oc3cc4c(cc32)OCO4)cc(OC)c1OC(C)=O (configuration not stated)	2	.	.	-1	-1
CC1(C)N=C(N)N=C(N)N1c1ccc(CCCCc2ccccc2)cc1	-2	.	.	.	1
O=C(Nc1ccccc1C(=O)Nc1nnc(C(F)(F)F)s1)c1ccccc1	-12	0	2	3	60*
NC(=O)C1CCN(S(=O)(=O)Cc2ccccc2Cl)CC1	1	-5	-3	2	1
COc1ccc(OC)c(-c2c3cc(O)c(=O)cc-3oc3cc(O)c(O)cc23)c1	-18	39*	-17	-113	145*
CCCN1C(=O)/C(=C\C=C2/C=CN(CC)c3ccccc32)SC1=S	2	4	2	-6	0
Nc1sc(-c2ccccc2)cc1C(=O)NCCc1ccc(Cl)cc1	56*	.	.	.	.
CCN(CC)S(=O)(=O)c1cccc(NC(=O)c2cccc(S(=O)(=O)N3CCCC3)c2)c1	-1	-6	.	1	0
O=C(COC(=O)COc1ccc(Cl)cc1)NCc1ccc2c(c1)OCO2	1	3	.	1	0
COC(=O)c1ccc(NC(=O)c2ccc(NC(=O)c3ccco3)cc2)cc1	102*	4	8	9	0
CS(=O)(=O)N(Cc1ccc(Cl)cc1)c1ccc(C(=O)NCCSc2ccccn2)cc1	2	5	0	1	54*
Cc1csc(NC(=O)CSc2nc3nc(C)cc(C)n3n2)n1	0	1	.	-1	0
O=S(=O)(NC1CCCCC1N1CCN(c2ccc(F)cc2)CC1)c1ccc(Cl)cc1 (configuration not stated)	-1	-1	2	9	105*
Cc1cccn2c(=O)c(C=NCc3ccccc3)c(NCCO)nc12	2	-4	-4	0	-1
SMILES	HNF4A DNA FP	IDE inh	TPT1 inhibitor	IDE cell activ	CRFBP-R2 agonist
COc1cc(/C=C(\C#N)c2nc3ccc(C)cc3[nH]2)c([N+](=O)[O-])cc1OC	0	9	9	-3	24
O=C(NC1CCCCC1)c1cccc2c1C(=O)c1ccc(N3CCC(Cc4ccccc4)CC3)cc1S2(=O)=O	-94	6	.	-8	58*
COc1ccc(CCNC(=O)COC(=O)C2CC2C)cc1OC (configuration not stated)	6	-3	.	22*	0
Cc1cc(F)ccc1NS(=O)(=O)c1cccc2nsnc12	3	-1	-3	-1	-1
CCN1CCN(Cc2ccc(NC(=O)c3cc(NC(=O)c4cncc(-c5ccc(C#N)cc5)c4)cc(OC)c3)cc2C(F)(F)F)CC1	45*!	10	0	5	-1
COc1ccc(-c2n[nH]c(=S)n2-c2ccc(C)cc2C)cc1	36*	2	-2	-8	1
[O-]/C(=C(\C(=S)Nc1ccccc1F)[n+]1ccccc1)c1ccc(OC(F)F)cc1	75*	0	4	4	0
CCOc1ccc(/C=N/OCC(=O)NC(c2ccccc2)c2ccccc2)cc1	0	5	-1	8	54*
NC(=O)C1CCCN1Cc1ccc2c(c1)OCO2 (configuration not stated)	5	.	.	-2	-1
CCOC(=O)C1(C)CCCN1C(=O)c1ccccc1F (configuration not stated)	2	.	.	.	.
COc1ccc(C(C[N+](=O)[O-])C2(c3ccc(OC)c(OC)c3)C(=O)c3ccccc3C2=O)cc1 (configuration not stated)	2	16*	1	-9	4
CC12CCC3c4ccc(O)cc4CCC3C1CC(=NO)C2O (configuration not stated)	-4	.	.	5	-7
C[C@@]12C(=O)Nc3cc(F)ccc3C(=O)N1[C@H]1c3ccccc3OC[C@@H]1[C@@H]2c1ccccc1	0	4	-4	4	4
COc1cc(CNc2ncnc3c2[nH]c2ccc(C)cc23)cc(OC)c1	6	55*	2	-41	-4
CCN1/C(=C/c2ccc3ccccc3[n+]2CC)C=Cc2ccccc21	44*	3	18	-11	-1
CCOc1ccccc1N1CCN(C(=S)Nc2ccc(S(=O)(=O)Nc3ncccn3)cc2)CC1	-3	0	0	-5	-1
COc1ccc(C2C(C(=O)c3cccs3)=C(O)C(=O)N2c2nncs2)cc1 (configuration not stated)	-108	2	-36	6	265*
Cc1cc(/C=C2\SC(=S)N(Cc3ccco3)C2=O)c(C)n1-c1cccnc1	120	.	.	-16	55*
CCOC(=O)/C=c1\s/c(=C\c2ccc(C#N)cc2)c(=O)n1CC(=O)NCc1ccco1	2	-2	5	-2	3
NC(c1csc(NC(=O)Nc2ccc(OC(F)(F)F)cc2)n1)C1CCCCC1 (configuration not stated)	1	.	.	.	.
CCCCn1c(=N)c(S(=O)(=O)c2ccc(Br)cc2)cc2c(=O)n3cccc(C)c3nc21	5	1	0	6	59*
CC(=O)N1N=C(c2ccc(Cl)cc2)CC1c1ccc([N+](=O)[O-])cc1 (configuration not stated)	-3	2	1	0	3

Screening results (PubChem BioAssay)
